Values without a mark were called inactive. For some of these results: Measured potencies and affinities stand elsewhere. The source made the active and inactive calls. Unless noted, the rule behind the calls is not given here.

Experimental findings from PubChem BioAssay are described below.

The nature of experiment [1]: antimalarial activity against Dd2 strain (AID 2302;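 active = growth inhibition above 50% at the single 2 µM test dose, taken to imply half-maximal potency below 2 µM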;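 note: 0% = DMSO untreated growth and 100% = chloroquine plus artemisinin killed control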). The following applies: P. falciparum Dd2 in RBCs, LDH growth readout, 72 h; at 2 µM; active compounds read high.
Experiment [2] can be described thus: HepG2 cytotoxicity, primary screen, cytotoxicity control for P. falciparum antimalarial project, cell-based, ATP luminescence (AID 2303;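 active = inhibition above 50%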;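 note: 0% = DMSO wells and 100% = digitonin-killed cells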). The following applies: HepG2 viability, 24-48 h, at 10 µM, active compounds read high.
Experiment [3] addresses L-lactate dehydrogenase (Plasmodium falciparum (isolate CDC / Honduras)) (UniProt Q27743). Description: PfLDH activity inhibition – cell lysate, 3D7 strain, counter-screen for P. falciparum growth inhibition project (AID 2304).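 Note: 0% = vehicle and 100% = reference inhibitor.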 The following applies: P. falciparum 3D7 crude extract, LDH APAD/NBT absorbance; at 2 µM; active compounds read high. For orientation: The purpose of a counterscreen is to sort out artefacts and off-target activity.

A short description of experiment [4]: inhibition of 3D7 malaria parasite growth – strain 3D7 (AID 2306).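 Note: 0% = DMSO wells and 100% = chloroquine plus artemisinin control wells.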 The following applies: P. falciparum 3D7 erythrocytic growth, LDH absorbance, 72 h; at 2 µM; active compounds read high.
For experiment [5], the target named is Calcium-dependent protein kinase 1 (Plasmodium falciparum (isolate 3D7)) (UniProt P62344). The experiment is described as follows: PfCDPK1 kinase inhibitors, biochemical, TCAMS library (AID 1159585; cut-off not given, nearly all actives have IC50 up to about 0.98 µM;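 note: inhibitors leave more ATP so luminescence rises with inhibition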). The following applies: recombinant PfCDPK1, Kinase-Glo ATP depletion luminescence. Background: Kinase-Glo measures the ATP left after a reaction by luminescence.
Chain of Calcium-dependent protein kinase 1 (Plasmodium falciparum (isolate 3D7)) (P62344 whole entry, looked up): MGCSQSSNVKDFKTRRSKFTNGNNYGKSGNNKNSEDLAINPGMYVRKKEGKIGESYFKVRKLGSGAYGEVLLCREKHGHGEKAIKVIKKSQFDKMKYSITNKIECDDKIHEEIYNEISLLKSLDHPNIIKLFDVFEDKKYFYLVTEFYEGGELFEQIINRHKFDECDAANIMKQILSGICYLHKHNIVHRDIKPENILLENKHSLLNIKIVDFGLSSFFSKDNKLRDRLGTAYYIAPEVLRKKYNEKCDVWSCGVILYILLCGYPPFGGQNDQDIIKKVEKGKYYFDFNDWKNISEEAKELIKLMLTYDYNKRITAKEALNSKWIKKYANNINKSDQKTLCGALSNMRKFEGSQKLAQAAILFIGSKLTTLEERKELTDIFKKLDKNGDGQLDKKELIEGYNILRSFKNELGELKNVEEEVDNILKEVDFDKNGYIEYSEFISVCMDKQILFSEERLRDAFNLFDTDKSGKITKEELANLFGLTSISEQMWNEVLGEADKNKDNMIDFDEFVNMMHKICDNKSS

For experiment [6], the target named is Plasmodium falciparum protein kinase 6 (PK6, PF3D7_1337100) (UniProt Q8IDW1). Description: PfPK6 kinase inhibitors, biochemical, TCAMS library (AID 1159586). Conditions: recombinant PfPK6, Kinase-Glo ATP depletion luminescence.
Chain of Plasmodium falciparum protein kinase 6 (PK6, PF3D7_1337100) (Q8IDW1 1-305): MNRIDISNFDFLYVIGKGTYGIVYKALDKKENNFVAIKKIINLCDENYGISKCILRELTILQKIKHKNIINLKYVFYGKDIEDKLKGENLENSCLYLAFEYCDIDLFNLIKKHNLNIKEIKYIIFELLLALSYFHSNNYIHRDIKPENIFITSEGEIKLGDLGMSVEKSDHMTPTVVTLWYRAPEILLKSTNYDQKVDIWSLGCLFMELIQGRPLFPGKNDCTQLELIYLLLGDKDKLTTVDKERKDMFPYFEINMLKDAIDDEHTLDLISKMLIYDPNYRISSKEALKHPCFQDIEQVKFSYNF
The target in experiment [7] is Protein kinase 7 (PK7), Plasmodium falciparum 3D7 (PF3D7_0213400) (UniProt Q7YTF7). Description: inhibition of Plasmodium PK7 catalytic activity – biochemical, TCAMS antimalarial set, Kinase-Glo luminescence (AID 1159587). Conditions: recombinant PfPK7, Kinase-Glo ATP depletion luminescence.
Chain of Protein kinase 7 (PK7), Plasmodium falciparum 3D7 (PF3D7_0213400) (Q7YTF7 1-343): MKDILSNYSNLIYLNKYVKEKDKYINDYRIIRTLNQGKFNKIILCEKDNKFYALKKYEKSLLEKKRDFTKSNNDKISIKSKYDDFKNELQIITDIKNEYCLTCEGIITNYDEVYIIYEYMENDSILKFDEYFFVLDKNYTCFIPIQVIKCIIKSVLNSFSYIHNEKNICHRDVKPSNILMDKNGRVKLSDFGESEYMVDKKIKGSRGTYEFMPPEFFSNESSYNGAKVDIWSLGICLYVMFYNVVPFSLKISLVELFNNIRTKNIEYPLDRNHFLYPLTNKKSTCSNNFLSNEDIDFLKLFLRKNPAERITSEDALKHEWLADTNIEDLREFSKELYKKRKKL
For experiment [8], the target named is Calcium-dependent protein kinase 4 (Plasmodium falciparum (isolate 3D7)) (UniProt Q8IBS5). Description: PfCDPK4 kinase inhibitors, biochemical, TCAMS library (AID 1159588; cut-off not given, nearly all actives have IC50 up to about 0.91 µM). The following applies: recombinant PfCDPK4, Kinase-Glo ATP depletion luminescence.
Chain of Calcium-dependent protein kinase 4 (Plasmodium falciparum (isolate 3D7)) (Q8IBS5 whole entry, looked up): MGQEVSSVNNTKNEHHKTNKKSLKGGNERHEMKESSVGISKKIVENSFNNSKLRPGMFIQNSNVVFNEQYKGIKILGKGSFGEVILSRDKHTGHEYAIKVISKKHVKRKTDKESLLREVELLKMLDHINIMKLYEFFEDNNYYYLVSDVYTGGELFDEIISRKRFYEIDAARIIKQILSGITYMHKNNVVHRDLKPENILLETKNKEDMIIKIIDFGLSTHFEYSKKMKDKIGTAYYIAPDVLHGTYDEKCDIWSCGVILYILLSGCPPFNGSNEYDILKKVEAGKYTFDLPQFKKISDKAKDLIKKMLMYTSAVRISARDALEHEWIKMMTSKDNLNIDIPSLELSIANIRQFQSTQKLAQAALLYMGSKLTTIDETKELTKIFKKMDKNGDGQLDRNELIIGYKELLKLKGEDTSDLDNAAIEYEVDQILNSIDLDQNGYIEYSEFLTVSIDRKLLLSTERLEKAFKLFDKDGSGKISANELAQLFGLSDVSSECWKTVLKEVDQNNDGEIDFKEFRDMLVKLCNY

Chain of L-lactate dehydrogenase (Plasmodium falciparum (isolate CDC / Honduras)) (Q27743 whole entry, looked up): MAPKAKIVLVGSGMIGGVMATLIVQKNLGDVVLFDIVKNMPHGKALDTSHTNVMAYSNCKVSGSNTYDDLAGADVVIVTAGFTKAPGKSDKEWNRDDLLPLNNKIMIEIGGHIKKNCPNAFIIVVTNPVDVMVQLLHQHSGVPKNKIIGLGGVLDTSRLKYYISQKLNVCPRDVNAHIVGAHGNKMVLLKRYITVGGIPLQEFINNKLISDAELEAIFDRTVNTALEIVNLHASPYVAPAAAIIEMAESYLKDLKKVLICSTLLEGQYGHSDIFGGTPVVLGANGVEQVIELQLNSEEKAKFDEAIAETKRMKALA

The term inhibition denotes the change of the read-out against control, counted positive when it falls. Consider `CCCCN(CCCC)CCCCNc1c2ccc(Cl)cc2nc2ccc(OC)cc12`, for which the values for the growth inhibition in experiment [1] and in experiment [4] were 96% (active) and 101% (active), respectively. For the same compound, the inhibition in experiment [2] is 68% (active); in experiment [3], 2%. Besides, the outcome in experiment [5], in experiment [6], in experiment [7] and in experiment [8] was inactive.

For the compound `COc1ccc2nccc([C@@H](O)CN3CCC(NCc4cc5ccc(Cl)cc5[nH]4)CC3)c2c1`, the growth inhibition is 61% (active) in experiment [1] and 99% (active) in experiment [4]. Besides, the values for the inhibition in experiment [2] and in experiment [3] were 30% and 4%, respectively. Further, the result in experiment [5], in experiment [6], in experiment [7] and in experiment [8] was inactive.

Regarding `CCCN(Cc1nnc(-c2ccco2)o1)C(=O)C1CCCN(C(=O)c2ccc(Cl)cc2)C1` (stereo not given), the growth inhibition in experiment [1] and in experiment [4] was 96% (active) throughout. For the same compound, the inhibition was -3% in experiment [2] and -1% in experiment [3]. In addition, the outcome in experiment [5], in experiment [6], in experiment [7] and in experiment [8] was inactive.

Regarding `COc1ccccc1CCNc1nc(C)cc(NCCC(=O)Nc2ccccc2)n1`, the values for the growth inhibition in experiment [1] and in experiment [4] were 24% and 101% (active), respectively. In addition, the inhibition was 7% in experiment [2] and 0% in experiment [3]. Also, the result in experiment [5], in experiment [6], in experiment [7] and in experiment [8] was inactive.

Consider `CC(C)(C)c1ccc(NC(=O)c2ccc(CN3CCCN(Cc4cccc(O)c4)CC3)cc2)cc1`, for which the growth inhibition in experiment [1] was 62% (active); in experiment [4], 102% (active). Moreover, the figures for the inhibition in experiment [2] and in experiment [3] were 54% (active) and 1%, respectively. Also, the result in experiment [5], in experiment [6], in experiment [7] and in experiment [8] was inactive.

In the case of `O=C(/C=C/c1ccc(Cl)c(Cl)c1)NCCCCCN1CCC(NC(=O)Nc2ccc(Cl)c(C(F)(F)F)c2)CC1`, the values for the growth inhibition in experiment [1] and in experiment [4] were 19% and 99% (active), respectively. Further, the inhibition was 76% (active) in experiment [2] and -1% in experiment [3]. The outcome in experiment [5], in experiment [6], in experiment [7] and in experiment [8] was inactive.

Regarding `Cc1ccccc1Oc1nc2ccccc2nc1SCC(=O)NC(C)C`, the growth inhibition in experiment [1] was 55% (active); in experiment [4] it was 97% (active). The inhibition in experiment [2] was -14%; in experiment [3] it was -1%. The result in experiment [5], in experiment [6], in experiment [7] and in experiment [8] was inactive.

With `CCN(CC)CCCC(C)Nc1c(-c2ccc(OC)cc2)cnc2ccccc12` (stereo not given), the growth inhibition in experiment [1] was 38%; in experiment [4] it was 93% (active). In addition, the inhibition was 3% in experiment [2] and -6% in experiment [3]. In addition, the result in experiment [5], in experiment [6], in experiment [7] and in experiment [8] was inactive.

Regarding `CN(C)Cc1cccc(-c2ccc(NC(=O)c3ccc4c(=O)n(CC5CCCO5)cnc4c3)cc2)c1` (stereo not given), the growth inhibition is 14% in experiment [1] and 97% (active) in experiment [4]. Further, the inhibition in experiment [2] is 28%; in experiment [3] it was 0%. Also, the result in experiment [5], in experiment [6], in experiment [7] and in experiment [8] was inactive.

For `CC(Oc1cccc(Cl)c1)C(=O)N1CCc2ccccc21` (stereo not given), the results for the growth inhibition in experiment [1] and in experiment [4] were 77% (active) and 94% (active), respectively. Also, the inhibition in experiment [2] is 4%; in experiment [3], -1%. The result in experiment [5], in experiment [6], in experiment [7] and in experiment [8] was inactive.

`N#Cc1cncc(-c2nc3c(N4CCC(Cc5ccccc5)CC4)cccc3n2C2CCNC2)c1` (stereo not given): the growth inhibition was 7% in experiment [1] and 88% (active) in experiment [4]. The inhibition in experiment [2] is 5%; in experiment [3], -1%. For the same compound, the result in experiment [5], in experiment [6], in experiment [7] and in experiment [8] was inactive.

As for `COc1cc(NCCCNCc2cn(Cc3cc(Br)cc(Br)c3)c3ccccc23)nc2ccccc12`, the growth inhibition in experiment [1] is 85% (active); in experiment [4], 100% (active). In addition, the inhibition in experiment [2] is 99% (active); in experiment [3], 4%. The outcome in experiment [5], in experiment [6], in experiment [7] and in experiment [8] was inactive.

With `CC(=O)c1ccc(NC(=O)Nc2ccc(N(C)c3ccnc(NC4CC4)n3)cc2)cc1`, the growth inhibition in experiment [1] is 60% (active); in experiment [4] it was 100% (active). For the same compound, the inhibition in experiment [2] is 59% (active); in experiment [3] it was 1%. The outcome in experiment [5], in experiment [6], in experiment [7] and in experiment [8] was inactive.

Regarding `Cc1ccc(NC(=O)Nc2ccc(Cl)c(C(F)(F)F)c2)cc1-c1ccc(C(=O)NCCN2CCOCC2)cc1`, the growth inhibition in experiment [1] was 31%; in experiment [4], 98% (active). The inhibition was 52% (active) in experiment [2] and 0% in experiment [3]. Further, the outcome in experiment [5], in experiment [6], in experiment [7] and in experiment [8] was inactive.

With `COc1ccc(CN2C(=S)N(Cc3ccccc3)C(=O)C2CC(=O)Nc2ccccc2)cc1OC` (stereo not given), the figures for the growth inhibition in experiment [1] and in experiment [4] were 73% (active) and 96% (active), respectively. Also, the inhibition in experiment [2] was 6%; in experiment [3], -2%. The outcome in experiment [5], in experiment [6], in experiment [7] and in experiment [8] was inactive.

`c1cc2c3c(cccc3c1)NC(CCCCCCCCC1=Nc3cccc4cccc(c34)N1)=N2`: the growth inhibition was 6% in experiment [1] and 93% (active) in experiment [4]. Moreover, the inhibition is 14% in experiment [2] and 0% in experiment [3]. Further, the result in experiment [5], in experiment [6], in experiment [7] and in experiment [8] was inactive.

Regarding `CCN(CC)CCOc1ccc(NC(=O)c2oc3ccccc3c2C=Cc2ccccc2)cc1`, the growth inhibition in experiment [1] is 54% (active); in experiment [4] it was 98% (active). Besides, the inhibition in experiment [2] is 51% (active); in experiment [3] it was -2%. Also, the outcome in experiment [5], in experiment [6], in experiment [7] and in experiment [8] was inactive.

Regarding `CC(=O)Nc1cccc(CNc2cc(C)nc(Nc3ccc(C)cc3)n2)c1`, the growth inhibition was 23% in experiment [1] and 82% (active) in experiment [4]. In addition, the values for the inhibition in experiment [2] and in experiment [3] were 18% and 0%, respectively. For the same compound, the outcome in experiment [5], in experiment [6], in experiment [7] and in experiment [8] was inactive.

On to `FC(F)(F)COc1ccc2ccccc2c1CCNCCCCNCCc1c(OCC(F)(F)F)ccc2ccccc12`, for which the growth inhibition is 53% (active) in experiment [1] and 100% (active) in experiment [4]. Moreover, the inhibition in experiment [2] is 99% (active); in experiment [3] it was 0%. The outcome in experiment [5], in experiment [6], in experiment [7] and in experiment [8] was inactive.

In the case of `O=c1cc(NCCC(CNCCc2ccccc2)NCc2cc(Br)cc(Br)c2)[nH]c2ccccc12` (stereo not given), the values for the growth inhibition in experiment [1] and in experiment [4] were 47% and 98% (active), respectively. In addition, the inhibition was 3% in experiment [2] and -6% in experiment [3]. The result in experiment [5], in experiment [6], in experiment [7] and in experiment [8] was inactive.
